Assay results: PubChem BioAssay AID2314 (National Center for Advancing Translational Sciences (NCATS), 2010)
Out of some 300,000 compounds screened, about 37,000 (12%) were called active. Rule as the data show it: active = max response mostly above about 13% (no sharp cut-off); inactive = mostly below about 14%. The full list was thinned out, with actives kept by preference.

Assay: Cycloheximide Counterscreen for Small Molecule Inhibitors of Shiga Toxin; also: read at 38.3 µM for the half of the compounds with a filed dose; 0% is about no effect
Conditions: cell reporter, cycloheximide protein synthesis inhibition counterscreen; active compounds read high

| SMILES | max response |
| --- | --- |
| O=C(Nc1nnc(-c2ccc(Cl)cc2)o1)c1ccccc1Br | 14.7% (inactive) |
| C=CCn1c(SCC(=O)NCCCO)nc2sc3c(c2c1=O)CCC3 | -2.04% (inactive) |
| CC(C)(C)c1ccc(NC(=O)COC(=O)CCc2nc3ccccc3c(=O)[nH]2)cc1 | 14.2% (active) |
| COc1ccc(NC(=O)C2CCCN(S(=O)(=O)c3cccc4cccnc34)C2)cc1 (stereo not drawn) | -0.912% (inactive) |
| COc1ccc(-c2oc(/N=C/N3CCCC3)c(C#N)c2-c2ccc(OC)cc2)cc1 | -5.61% (inactive) |
| CN(CC1CCCO1)S(=O)(=O)c1ccc(C(=O)Nc2ccc(F)cc2)cc1 (stereo not drawn) | 3.84% (inactive) |
| CC(C)(C)c1ccc(/C=C/C(=O)Nc2ncccn2)cc1 | 65.3% (active) |
| COc1ccccc1-c1noc(CSc2nc(C)cc(=O)[nH]2)n1 | 1.82% (inactive) |
| O=C(Nc1ccc(S(=O)(=O)N2CCCCCC2)cc1)c1c(F)cccc1F | 16.3% (active) |
| O=C(CN1CCN(c2ncc(C(F)(F)F)cc2Cl)CC1)Nc1ccc2c(c1)OCO2 | 2.27% (inactive) |
| CCCCNC(=O)N1CCCC(N(C)CCc2ccc(OC)c(OC)c2)C1 (stereo not drawn) | -0.786% (inactive) |
| O=C(Nc1cc(C(=O)Nc2ccc(S(=O)(=O)O)cc2)cc(C(=O)Nc2ccc(S(=O)(=O)O)cc2)c1)Nc1cc(C(=O)Nc2ccc(S(=O)(=O)O)cc2)cc(C(=O)Nc2ccc(S(=O)(=O)O)cc2)c1 | -6.6% (inactive) |
| Cn1c(C(=O)N2CCCC(C(=O)NCc3ccccc3)C2)cc2sccc21 (stereo not drawn) | 3.91% (inactive) |
| O=C(CN1CCN(CC(=O)Nc2ccc3c(c2)OCO3)CC1)Nc1ccc(F)cc1 | -2.15% (inactive) |
| CC(NC(=O)c1ccco1)c1ccc2c(c1)OCO2 (stereo not drawn) | -2.24% (inactive) |
| O=C(Cn1c(=S)nc2ccccn21)N1CCc2ccccc2C1 | 22.4% (active) |
| O=[N+]([O-])c1cc(Cl)cc(/C=N/NC(=S)Nc2cc(S(=O)(=O)N3CCOCC3)ccc2Cl)c1O | 6.73% (inactive) |
| CC(=O)c1sc(NC(=O)c2cccc3ccccc23)nc1C | 35.9% (active) |
| O=C(Cc1ccc(-c2ccccc2)cc1)NC(c1ccccc1)c1ccccc1 | 1.24% (inactive) |
| COc1ccc(NS(=O)(=O)c2ccc(F)cc2F)cn1 | -4.72% (inactive) |
| O=C(Cc1c(F)cccc1Cl)N1CCN(C(=O)c2ccco2)CC1 | -3.56% (inactive) |

| SMILES | max response |
| --- | --- |
| CCOc1ccc(CN2CCC(n3nccc3NC(=O)C3CC3)CC2)cc1CO | -1.74% (inactive) |
| C=CCNC(=S)N/N=C/c1ccc(OCc2ccccc2)cc1 | -1.7% (inactive) |
| CCCc1ccc(OCCNC(=O)c2ccco2)cc1 | 37.4% (active) |
| COC(=O)c1ccc(N2CCOCC2)c(NC(=O)c2ccc3c(c2)OCCO3)c1 | 0.234% (inactive) |
| CCN(C(=O)Cc1nc(N)n[nH]1)C1(C(=O)Nc2ccccc2)CCCCC1 | -6.07% (inactive) |
| O=C1CCN(Cc2ccccc2)CCN1[C@H](CSc1ccccc1)c1ccccc1 | -1.82% (inactive) |
| COC(=O)C1=CN(c2ccc(F)c(F)c2)C=C(C(=O)OC)C1c1ccc([N+](=O)[O-])cc1 | 4.1% (inactive) |
| CC(NC(=S)NNS(=O)(=O)c1ccc(C(C)(C)C)cc1)c1ccccc1 (stereo not drawn) | -3.09% (inactive) |
| O=C(CCCc1ccccc1)NCc1ccccc1 | 28.4% (active) |
| Cc1cccc(N(C(=O)Cc2cccs2)C(C(=O)NCc2ccco2)c2ccncc2)c1 (stereo not drawn) | 7.8% (inactive) |
| COC(=O)c1ccccc1NC(=O)C1CCN(S(=O)(=O)c2cc(OC)ccc2OC)CC1 | -2.41% (inactive) |
| CCOc1ccc(C(=O)Nc2nccs2)cc1[N+](=O)[O-] | 28.1% (active) |
| CCN(CC)S(=O)(=O)c1ccc(C)c(NC(=O)COc2ccc(Br)cc2Cl)c1 | -3.99% (inactive) |
| CCOC(=O)c1sc(/N=C/Nc2nc(C)c(C(=O)OCC)s2)nc1C | 10.8% (inactive) |
| O=C(c1ccccc1)C(Cn1cncn1)C(Sc1ccccc1)c1ccccc1 (stereo not drawn) | -6.69% (inactive) |
| CCN(CC)CCCSc1nc2ccccc2s1 | 36% (active) |
| CCc1ccc(NC(=O)CN2C(=O)CSC2=O)cc1 | 24.5% (active) |
| O=C(COC(=O)c1cc(=O)[nH]c2ccccc12)Nc1nc(-c2cccc(Br)c2)cs1 | 0.762% (inactive) |
| CCc1nn(CCCN2CCN(c3cccc(Cl)c3)CC2)c(=O)n1CCOc1ccccc1 | -3.76% (inactive) [middle of 4 runs] |
| C/C(=N/OC(=O)c1ccc(Br)cc1)c1ccc(C)cc1 | 4.97% (inactive) |
| CC(=O)c1ccc(N2CCN(S(=O)(=O)c3ccc4c(c3)CC(=O)N4C)CC2)cc1 | 11.5% (inactive) |

| SMILES | max response |
| --- | --- |
| O=C(Cc1cccs1)N(CC1CCCO1)C1(C(=O)NC2CCCCC2)CCCCC1 (stereo not drawn) | -1.59% (inactive) |
| O=C(Cn1cncn1)N/N=C/c1c2ccccc2cc2ccccc12 | 10.8% (inactive) |
| CC(=O)Oc1ccc(N(C(C)=O)S(=O)(=O)c2ccc3ccccc3c2)cc1Br | -1.7% (inactive) |
| CCc1ccc(NC(=O)C(=O)NNC(=O)c2cccs2)cc1 | 27.8% (active) |
| CCCNC(=O)c1ccc(N2CCC3(CC2)CC(c2ccc(Cl)cc2)=NO3)c([N+](=O)[O-])c1 | -0.889% (inactive) |
| Cc1cc(=O)oc2cc(OCC3CC(c4ccccc4Cl)=NO3)ccc12 (stereo not drawn) | 13.7% (inactive) |
| O=C(c1cc2ccccc2o1)N1CCN(Cc2ccccc2)CC1 | 20.5% (active) |
| CCN(CC)CCOCCOc1ccc(Cl)c2ccccc12 | -2.87% (inactive) |
| O=C(NCc1ccccn1)c1cc2ccccc2oc1=O | 36% (active) |
| COCc1nnc(NC(=O)CS(=O)(=O)Cc2ccccc2)s1 | 5.49% (inactive) |
| COc1ccc2nc(NC(=O)c3ccc(Br)s3)sc2c1 | 67.5% (active) |
| COc1ccc(C(=O)c2c(C)c(CCC#N)n3ccccc23)c(OC)c1 | -1.97% (inactive) |
| CC1CC(C)CN(C(=O)CSc2ccsc2[N+](=O)[O-])C1 (stereo not drawn) | 25.5% (inactive) |
| Cc1cccc(OC(C)C(=O)N2CCc3ccccc3C2)c1 (stereo not drawn) | -3.38% (inactive) |
| CCOC(=O)c1c(C)[nH]c(C)c1S(=O)(=O)N(C)CC(=O)Nc1ccccc1C | -6.33% (inactive) |
| COC(=O)C1(C)NC(c2ccc(F)cc2)C2C(=O)N(c3ccccc3)C(=O)C21 (stereo not drawn) | -1.89% (inactive) |
| CCOC(=O)N1CCN(C(=O)c2ccc3c(=O)n(CCc4ccc(OC)c(OC)c4)c(=O)[nH]c3c2)CC1 | 2.53% (inactive) |
| O=C(O)c1cc(S(=O)(=O)N(Cc2ccccc2)c2ccccc2)ccc1Cl | -0.844% (inactive) |
| CNC(=O)c1[nH]cnc1C(=O)N[C@@H](CC(C)C)C(=O)OCc1ccccc1 | 0.929% (inactive) |
| O=S(=O)(NC1CCCCC1N1CCN(c2ccccc2F)CC1)c1ccccc1 (stereo not drawn) | 7.38% (inactive) |
| COc1ccc(Oc2cn[nH]c2-c2ccc(OC)cc2O)cc1 | 2.15% (inactive) |
